High-throughput results from PubChem.
TTR transcr act – activators of transthyretin transcription. activation, % at 16.7 µM. hit rate 1.3% among 92,000. SH-SY5Y TTR promoter Gaussia luciferase, luminescence; 100% = recombinant luciferase protein wells;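 active means activation above the mean of all tested compounds plus 3 SD, cut at about 9.5% in these data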;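 further: cells exposed to compounds for one day before reading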
TTR inh HuH7 – counter-screen for TTR activators: TTR transcription inhibitors in HuH7 cells. shares compounds with TTR transcr act. AID 1117279. inhibition, % at 16.7 µM. hit rate 4% among 1,100. HuH7 TTR promoter-Gaussia luciferase reporter, luminescence;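 active means average inhibition above the solvent-only control wells' mean plus 3 SD, cut at about 15% in these data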;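 further: inhibitors lower well luminescence so higher value means more inhibition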
TTR act confirm – confirmation of human transthyretin transcription activators. activation, % at 16.7 µM. shares compounds with TTR transcr act. SHSY5Y TTR promoter Gaussia luciferase, luminescence; 100% = purified Lucia enzyme wells, no cells. AID 1117280. 1,100 tested, under 10 active;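 active means mean activation above a set limit taken from the earlier primary screen, cut at about 11% in these data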
Numbers stand for hits; . = inactive. Only a selection was taken, and hits are over-represented in it overall.

SMILES	TTR transcr act	others
COc1ccc(-c2cc(C)no2)cc1S(=O)(=O)NCc1cccc(C)c1	9.8	TTR inh HuH7=28;TTR act confirm=.
O=C(CN1C(=O)c2ccccc2S1(=O)=O)NCc1ccccc1	.
COC(=O)c1cc(-c2cc3ccccc3o2)c(=O)n2c1CCC2	.
O=C(NCCc1c[nH]c2ccccc12)OCc1cn(Cc2c(F)cccc2F)nn1	.
O=C(CCCCC(=O)OCC1COCO1)OCC1COCO1 (stereo not given)	10.4	TTR inh HuH7=.;TTR act confirm=.
COc1ccc(C2OCCNC3C2C(=O)N(Cc2ccc(OC)cc2OC)C3Cc2ccccc2)cc1 (stereo not given)	.
CCCC1CCC2(CCCN2CCOC(=S)Nc2ccccc2Br)CC1 (stereo not given)	.
C[C@@H]1CCCN1c1ccc2c(c1)OCCCN(C1CC1)S2(=O)=O	.
COC(=O)CSc1ccccc1C(=O)OC	19	TTR inh HuH7=.;TTR act confirm=.
CCOc1ccc(CCNC(=O)c2cc3sccc3n2Cc2ccccc2)cc1OCC	.
COC(=O)c1ccc(-c2nc(-c3ccc(Br)o3)no2)cc1	.
CC(C)NCCOCCOc1ccc(Cl)cc1Br	.
COCCCNC(=O)C[C@@H]1C(=O)N(CCc2ccc(Cl)cc2)C2=CCCCC[C@]21C(=O)OC	.
COc1cc2c(cc1OC)C1=NC(=O)CN1C(SCc1ccc(C)cc1)=N2	.
Clc1ccc(-c2cn(-c3ccc(Cl)cc3)c3[n+]2CCCCC3)cc1	.
C#CCNC(=O)C[C@H]1C(=O)N(Cc2ccc(OC)cc2)C2=CCCCC[C@@]21C(=O)OC	.
CCCC(=O)OC[C@H]1CN([C@H](C)c2ccccc2)S(=O)(=O)c2c(F)cccc2O1	.
O=C(NCc1ccncc1)c1nc(-c2cccs2)no1	.
COC(=O)[C@]12C[C@H](CC(=O)NCc3cccc4ccccc34)C(=O)N(Cc3ccc(Cl)cc3Cl)C1=C[C@H](C1CCCC1)O[C@@H]2C	.
COc1ccc(-c2cc(C(F)(F)F)n3nc(C)cc3n2)cc1	14.2	TTR inh HuH7=.;TTR act confirm=.
COc1ccc(CCN=C(N)NS(=O)(=O)c2cccs2)cc1	.
C=CCN1C(=O)[C@H](CC(=O)NCc2cccs2)[C@@]2(C(=O)OCC)CCCC=C12	.
C[C@H](CO)N1C[C@H](C)[C@H](CN(C)C(=O)CC2CC2)Oc2cc(Br)ccc2S1(=O)=O	.
Cc1ccccc1CN1CCCCC(NC(=O)Nc2ccccc2)C1=O (stereo not given)	.
Cn1nccc1C(=O)N/N=C/c1cccnc1	.
SMILES	TTR transcr act	others
COc1cccc(NC(=O)CSc2c3c(nc4ccccc24)CCCC3)c1	9.9	TTR inh HuH7=.;TTR act confirm=.
Cc1ccccc1CN1CCCCC(NC(=O)c2ccc(F)c(F)c2)C1=O (stereo not given)	.
CC(C)CN1C(=O)C[C@]2(C(=O)N(C)c3ccc(NS(=O)(=O)c4ccc(F)cc4)cc32)C1c1ccccc1 (stereo not given in full)	.
NC(=O)c1c(N)[nH]c(C(=O)c2ccccc2)c1-c1ccccc1C(F)(F)F	.
C/C=C\C(=O)Nc1cccc(C2=NOC3(C2)C[C@@H](C(N)=O)N(C(=O)C2(C)CC2)C3)c1 (stereo not given in full)	.
COc1cc(OC)c(C2C(C#N)=C(C)NC(C)=C2C#N)c(C(=O)O)c1	30	TTR inh HuH7=.;TTR act confirm=.
S=c1[nH]nc(COc2ccccc2)n1/N=C/C=C/c1ccccc1	20	TTR inh HuH7=.;TTR act confirm=.
CN(C)C(=O)C[C@H]1CC[C@H]2[C@H](COc3ccc(NC(=O)C4CC4)cc3C(=O)N2C)O1	.
Cc1cccc(NC(=O)C2CCN(S(=O)(=O)c3ccc4c(c3)C(C)(C)C(=O)N4C)CC2)c1C	.
O=C(CN1C(=O)CSc2ccc(S(=O)(=O)N3CCOCC3)cc21)NCc1c(F)cccc1Cl	.
COc1ccc(-n2c(=S)[nH]c(=O)c3cccnc32)cc1	.
CN(CC(=O)N1CCCCCC1)S(=O)(=O)c1ccc(Br)s1	.
Cc1cc([N+](=O)[O-])nn1CCCC(=O)Nc1cc(Cl)ccc1Cl	14.4	TTR inh HuH7=.;TTR act confirm=.
COc1ccc(CNC2CCC23CCC(C)CC3)cc1 (stereo not given)	.
Cc1cc(-c2ccccc2)nc(Oc2ccc(C(C)(C)C)cc2)c1S(C)(=O)=O	.
O=C(CCC1CCCC1)N=C1SC2CS(=O)(=O)CC2N1c1ccccc1F (stereo not given)	13	TTR inh HuH7=.;TTR act confirm=.
O=C(c1cccc(Br)c1)N1CCN(C(=O)N2CCOCC2)CC1	.
CC(=O)N[C@@H](C)CCc1ccc(Oc2ccc(OC(C)C)nc2)cc1	.
CCOc1ccccc1NC(=O)Cn1cnc2c(cnn2-c2ccc(C)c(C)c2)c1=O	10.9	TTR inh HuH7=.;TTR act confirm=.
NCCC(=O)Nc1ccc(Cl)cc1C(=O)c1ccc[nH]1	.
COC(=O)C[C@H]1CC[C@@H]2[C@H](COc3ccc(NC(=O)c4cccc(F)c4)cc3C(=O)N2C)O1	.
